High-throughput results deposited in PubChem by National Center for Advancing Translational Sciences (NCATS).
AmpC inh no detg = AmpC beta-lactamase inhibition without detergent; 330,000 tested, 0.52% active; Potency, µM (titrated, usually from 57.1 µM), without a hit: at the top dose activity change, negative = inhibition, hits mostly inhibitors; P00811; AID 485341; AmpC nitrocefin hydrolysis, absorbance 480 nm, 0.0001% Triton;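 also: plate controls were no compound for no effect and no enzyme for full effect; nearly all actives have a fitted effect of over 20% in size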
Target sequence (P00811 whole entry, looked up): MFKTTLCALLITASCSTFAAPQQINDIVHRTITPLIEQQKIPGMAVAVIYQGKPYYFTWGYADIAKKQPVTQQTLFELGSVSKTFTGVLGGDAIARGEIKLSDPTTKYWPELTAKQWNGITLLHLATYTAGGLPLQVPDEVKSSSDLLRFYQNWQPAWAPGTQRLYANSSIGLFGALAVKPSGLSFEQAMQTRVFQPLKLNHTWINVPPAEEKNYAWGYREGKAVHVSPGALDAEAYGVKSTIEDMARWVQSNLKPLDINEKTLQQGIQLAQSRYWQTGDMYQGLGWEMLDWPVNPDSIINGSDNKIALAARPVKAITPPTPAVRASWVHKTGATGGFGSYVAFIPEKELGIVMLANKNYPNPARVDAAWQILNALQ
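20 mM phosphate pH 7.0 + 0.01% (detergent screen) or 0.0001% Triton X-100; 5.3 nM AmpC reagent; cpd preinc 15 min RT; nitrocefin (800 uM stock) to start; A480 q20 s × 4 min; Activity was normalised to no-enzyme and no-compound control wells.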
HCV inh = inhibitors of hepatitis C virus infection; 340,000 tested, 3.4% active; Huh7.5.1 HCVcc-Cre infection, luciferase reporter, 44 h; Potency, µM (series often up to 41.8 µM), for inactives: at the highest dose activity change, negative = inhibition, usual class: inhibitors
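Whole-lifecycle infectious HCVcc-Cre system; cells 1,000/well, compound then virus (~0.5 moi) added 4 h after plating, 44 h culture. Luciferase read 15 sec following 15 min substrate incubation, room temp.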
Pf growth 48h = inhibits P. falciparum growth in the first generation, 48 h. P. falciparum luciferase growth in erythrocytes, 48 h. Potency, µM (doses to about 28.7 µM), for the others: at the top dose activity change, negative = inhibition, usual class: inhibitors. AID 504832. 310,000 tested, 5.9% active
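In quantitative HTS format, infected erythrocytes bearing luciferase-reporter parasites were treated for a single generation at 37 C. Luminescence after adding detection reagent served as the growth measure.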
AMA1-RON2 inh = AMA1-RON2 (P. falciparum) interaction inhibition. Potency, µM (highest dose often 58.2 µM), inactives show at the top dose activity change, negative = inhibition, hits mostly inhibitors. 360,000 tested, 0.2% active. AlphaScreen AMA1-biotinylated RON2 peptide binding;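 also: 0% = vehicle wells and -100% = peptide control; nearly all actives have a fitted effect of over 45% in size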
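AMA1 (3D7) with his tag at 25 nM final met compounds first, then biotinylated RON2 peptide at 25 nM; detection used donor plus acceptor beads, 10 µg/mL apiece, read by AlphaScreen after 30 min at room temperature.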
Pf growth 96h = P. falciparum growth inhibition at 96 hour, primary screen for plastid delayed-death inhibitors; 320,000 tested, 6.9% active; Potency, µM (highest dose often 28.7 µM), inactives show at the highest dose activity change, negative = inhibition, usual class: inhibitors; P. falciparum luciferase reporter growth, 96 h; AID 504834
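Two parasite generations (96 h, 37 C, 5% CO2) of compound exposure in infected erythrocytes (0.05% parasitemia, 2% hematocrit). Luciferase-reporter P. falciparum; decreased luminescence indicates inhibited growth, aimed at apicoplast-acting delayed death.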
AmpC inh detg = AmpC beta-lactamase inhibition with detergent present | AmpC hydrolysis of nitrocefin, absorbance 480 nm, 0.01% Triton | Potency, µM (series often up to 114 µM), without a hit: at the highest dose activity change, negative = inhibition, actives largely listed as inhibitors | 370,000 tested, 0.041% active;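 also: 0% = no-compound wells and -100% = no-enzyme wells; nearly all actives have a fitted effect of over 25% in size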
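20 mM phosphate pH 7.0 + 0.01% (detergent screen) or 0.0001% Triton X-100; 5.3 nM AmpC reagent; cpd preinc 15 min RT; nitrocefin (800 uM stock) to start; A480 q20 s × 4 min; Activity was normalised to no-enzyme and no-compound control wells.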
The depositor's hits bear a star; ? = inconclusive; · = no result given; [ ] = dose if it differs, or a comment. This is a sample that favours compounds with a hit; in the whole collection about 11% have one here. Calls follow the shape of the dose curve; as a rule, active = well fitted curve in the direction sought with a large enough effect; inconclusive = small, poorly fitted or top-dose-only effect, or another doubt; inactive = no such curve, though single readings can be large; an effect the other way counts as inactive or inconclusive. Unless noted, % is scaled to controls: 0 for no effect and ±100 for the full control effect; potency is read from the fitted curve at half-maximal effect.

SMILES | AmpC inh no detg | HCV inh | Pf growth 48h | AMA1-RON2 inh | Pf growth 96h | AmpC inh detg
CNC(=O)c1sc(N2N=C3/C(=C/c4ccccc4)CCCC3C2c2ccccc2)nc1C (centres undefined) | 2.1% | 10µM* | ? | 19.9% | 3.29µM* | -8.2%
C=CCSc1nc2nc(C)cc(C)n2n1 | -16.9% | ? | 8.0% | 0.0% | 0.329µM* | ?
CCOC(=O)c1cccc(NC(=O)CN2C(=O)c3ccccc3Sc3ncccc32)c1 | · | · | · | · | · | 12.4%
CC(C)(C)c1ccc(-c2nc(NCc3cccnc3)c3ccccc3n2)cc1 | 35.5% | 11.2µM* | ? | -16.4% | 17.1% | -7.1%
Cc1ccc(C)c(CNC(=O)c2sc3ncnc(N(C)C4CCCCC4)c3c2C)c1 | · | · | · | · | · | -5.7%
CCOC(=O)C1CCC(CN(Cc2ccc(Cl)cc2)S(=O)(=O)c2cccc(Cl)c2C)CC1 (centres undefined) | · | · | · | · | · | 6.6%
c1ccc(CNc2ccc(N3CCOCC3)cc2)cc1 | 14.1% | · | · | · | · | ·
CCCn1c(C(=O)OC)cc2c1ccn2-c1ccc(F)cc1 | -11.4% | 31.6µM* | ? | -23.7% | ? | 3.4%
CC(=O)N1CCc2cc(S(=O)(=O)NC(Cc3ccccc3)C(=O)Nc3ccc(Cl)cc3)ccc21 (centres undefined) | · | · | · | · | · | 1.9%
COc1cnc(-c2ccccn2)[nH]c1=O | -11.4% | 14.0% | 0.0% | 70.9% | 5.86µM* | 7.5%
N=c1c2c3c(sc2ncn1Cc1ccccc1)CCCC3 | -35.8% | 13.9% | ? | 4.6% | 47.3% | 4.4%
O=C(Cc1ccc(NC2=NC3CS(=O)(=O)CC3S2)cc1)N1CCN(c2ccc(F)cc2)CC1 (centres undefined) | 2.5% | 13.2% | 4.8% | 9.9% | 11.7µM* | -10.5%
CC1(C(=O)Nc2ccccc2)Cc2ccccc2C(=O)O1 (centres undefined) | -9.7% | -17.4% | 0.6% | 34.3% | 9.28µM* | 0.9%
Cc1cc(C)nc(Nc2ncc(O)n2-c2ccc(C)c(Cl)c2)n1 | 0.316µM* | -8.6% | 2.6% | 29.5% | · | -2.3%
O=C(CCc1ccc(S(=O)(=O)NCc2ccccc2)cc1)NCc1ccc2c(c1)OCO2 | -22.8% | -28.9% | -4.2% | -7.5% | · | -0.4%
CCOc1ccc(C(=O)Nc2cccc(NC(=O)c3ccc(C(C)(C)C)cc3)c2)cc1Br | · | · | · | · | · | 12.1%
CCOC(=O)N1CCN(C(=O)C2CCN(C(=O)c3ccc(C(C)(C)C)cc3)CC2)CC1 | 129.9% | 12.2% | 9.28µM* | 6.6% | -17.0% | 6.6%
NC(=O)c1ccc[n+](CC(=O)c2ccc(NC(=O)c3ccccc3)cc2)c1 | -12.6% | 23.0% | ? | 1.1% | 26.3% | -16.7%
S=C(NCc1ccccc1)N1CCn2cccc2C1c1cccnc1 (centres undefined) | -6.0% | -4.8% | 4.65µM* | 4.6% | 4.65µM* | 4.1%
CCCN1C(=O)C(O)(CC(=O)c2ccc(OC)c(OC)c2)c2ccccc21 (centres undefined) | · | · | · | · | · | 3.3%
Cc1cccc(NC(=O)Cn2c(=O)nc(-c3ccccc3)c3ccccc32)c1C | · | · | · | · | · | 0.8%
CC1(C)CC(=O)C(C=Nc2ccc3[nH]ncc3c2)=C(O)C1 | -22.4% | 6.2% | 4.6% | 8.2% | 10.4µM* | -6.3%
O=C(c1cccs1)c1cn(CCOc2ccccc2Cl)c2ccccc12 | · | · | · | · | · | 22.8%
CCOCCCn1c(=NC(=O)c2ccc(OC)c(OC)c2)c(C#N)cc2c(=O)n3cccc(C)c3nc21 | -8.2% | -25.3% | 2.33µM* | · | · | ?
COc1ccc(NC(=O)C2CCN(S(=O)(=O)c3ccc4c(c3)NC(=O)C(C)S4)CC2)cc1 (centres undefined) | -27.9% | ? | 9.28µM* | -10.6% | -13.1% | -4.5%
SMILES | AmpC inh no detg | HCV inh | Pf growth 48h | AMA1-RON2 inh | Pf growth 96h | AmpC inh detg
COc1ccccc1/C=C/C=N/n1c(-c2ccc(C)cc2)n[nH]c1=S | -40.1% | -14.8% | -2.7% | 33.2% | -14.0% | -5.6%
COc1ccc(Cl)cc1NC(=O)CSc1nc(NS(=O)(=O)c2ccccc2)cc(=O)[nH]1 | -18.7% | ? | 0.0% | 2.1% | 8.28µM* | -4.3%
COc1ccc(Cl)cc1C(Nc1cccnc1)c1ccc2cccnc2c1O (centres undefined) | -18.1% | 8.91µM* | 5.22µM* | -57.5% | ? | 9.3%
CC(C)c1ccc(NC(=O)C2(C)Cc3ccccc3C(=O)O2)cc1 (centres undefined) | · | · | · | · | · | 20.1%
COc1ccccc1CN1CCN(Cc2nc(Cc3ccccc3)no2)CC1 | 78.1% | -16.2% | ? | -6.8% | 11.7µM* | 3.8%
CCCCC(O)(c1ccccc1)C(CN1CCOCC1)c1ccccc1 (centres undefined) | 138.9% | ? | ? | -7.9% | 26.8% | 1.1%
CC(=O)Nc1ccc(NC(=O)c2ccc(S(=O)(=O)N(C)c3ccccc3)cc2)cc1 | -49.9% | ? | 13.1µM* | -2.1% | ? | -3.5%
COc1cccc(-n2cc(C(=O)Oc3ccc(F)cc3)c3ccccc3c2=O)c1 | · | · | · | · | · | -4.2%
Cc1nc2ccn(Cc3ccco3)c(=O)c2cc1C(=O)NCc1ccccc1 | · | · | · | · | · | 5.0%
CCOCCn1ccc2c(OCC(=O)Nc3cccc(F)c3)cccc2c1=O | · | · | · | · | · | -7.0%
Cc1[nH]n2c(=O)cc(C(C)(C)C)nc2c1-c1ccccc1 | -22.4% | 10µM* | ? | 103.5% | -5.6% | 1.8%
Cc1cccc(C(=O)NC(=S)Nc2ccc(N3CCOCC3)cc2)c1 | -24.0% | -19.5% | 7.0% | -0.4% | ? | -9.5%
CCCCCc1c2c(cc(O)c1C(=O)O)OC(=O)c1cc(C(=O)CCCC)c(OC)cc1O2 | -29.2% | 0.501µM* | · | 5.2% | · | ·
CC(=O)NC(c1ccco1)c1cc(Cl)c2ccc(N(C)C)nc2c1O (centres undefined) | 89.3% | · | ? | · | -32.6% | 0.3%
Cc1ccc(N2CC(C(=O)OCC(=O)c3ccc(F)cc3)CC2=O)cc1 (centres undefined) | 0.8% | 0.9% | 12.6% | -4.2% | 2.94µM* | ?
COc1ccc(OC)c2sc(N(Cc3cccnc3)C(=O)c3ccco3)nc12 | · | · | · | · | · | 4.4%
CCOc1ccc(NC(=O)Cn2c(=O)c(CNc3ccc(CC)cc3)cc3cc4c(cc32)OCO4)cc1 | · | · | · | · | · | 18.0%
COC(=O)c1sc2cccc(F)c2c1S(=O)(=O)N1CCN(c2ccccc2OC)CC1 | · | · | · | · | · | 3.3%
N#CC1=C(N)C(C#N)(C#N)[C@H](c2ccncc2)[C@H]2CN(C(=O)OCc3ccccc3)CC=C12 | -20.7% | -1.5% | 10.4µM* | 35.4% | ? | ?
Cc1ccc(C23CC4CC(CC(C(N)=O)(C4)C2)C3)cc1 | 17.4% | 3.0% | 29.7% | -3.4% | ? | 1.6%
CCN(CC)S(=O)(=O)c1ccc(-c2nnc(SCC(=O)Nc3cc(OC)cc(OC)c3)o2)cc1 | -20.1% | -8.9% | 13.1µM* | 40.3% | · | ?
